Bioassay records deposited in PubChem BioAssay by National Center for Advancing Translational Sciences (NCATS).
NPR1 antag = blocks ANP-stimulated signaling of human Npr1 receptor. P16066. HEK293 hNpr1 GloSensor cGMP, ANP-stimulated luminescence. Potency, µM (doses to about 46.3 µM), for the others: at the highest dose activity change, negative = inhibition, hits mostly inhibitors. 76,000 compounds, 1.6% hits; calls by dose curve; note: nearly all actives have a fitted effect of over 60% in size
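HEK293 cells stably expressing human Npr1 and cGMP GloSensor pGS-40F, loaded 2 h with 2% GloSensor reagent, given compound 30 min at room temperature. Luminescence read before and 20 min after 0.1 nM hNppA.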
NIH3T3 tox = NIH 3T3 cell cytotoxicity | NIH 3T3 viability, CellTiter-Glo ATP luminescence, 48-72 h | Potency, µM (titrated, usually from 96.7 µM), inactives show at the top dose activity change, negative = cytotoxicity, most hits filed as inhibitors | 94,000 compounds, 4.3% hits | AID 1345082; note: nearly all actives have a fitted effect of over 55% in size
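ATP-dependent luminescence (CellTiter-Glo) served as the viability signal for NIH 3T3 cells treated with compound for 48 or 72 hr at 37 °C.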
HEK293 tox = HEK 293 cell cytotoxicity | HEK 293 viability, ATP luminescence (CellTiter-Glo), 48-72 h | Potency, µM (series often up to 115 µM), without a hit: at the top dose activity change, negative = cytotoxicity, usual class: inhibitors | 94,000 compounds, 6.6% hits; note: nearly all actives have a fitted effect of over 60% in size
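HEK 293 cells at 250 cells/well were exposed to compounds by pintool transfer for 48 or 72 hr at 37 degree Celsius, 5% CO2. Viability was read as ATP-coupled luminescence with CellTiter-Glo after 10 min at room temperature.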
FLuc inh = inhibitors of firefly (Photinus pyralis) luciferase; AID 1347043; Potency, µM (top dose mostly 115 µM), hits mostly inhibitors; 76,000 compounds, 2.5% hits; purified P. pyralis luciferase, luminescence, biochemical; note: nearly all actives have a fitted effect of over 65% in size
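Purified 10nM P. pyralis luciferase with 10uM D-luciferin and 10uM ATP in 50mM Tris acetate pH 7.5, 10mM Mg acetate, 0.01% Tween-20, 0.05% BSA. qHTS titration; luminescence read by CCD imager.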
An asterisk follows results filed as active; i = inactive; ? = inconclusive; nt = not tested or not shown; [ ] = remark or other dose. Shown are actives, neighbours in structure and some others; about 11% of the full set was active somewhere. Unless noted, calls come from the whole dose curve; as a rule, active = well fitted curve in the direction sought with a large enough effect; inconclusive = small, poorly fitted or top-dose-only effect, or another doubt; inactive = no such curve, though single readings can be large; an effect the other way counts as inactive or inconclusive. % is set by controls: 0 for no effect and ±100 for the full control effect; potency is the fitted concentration of half-maximal effect.

SMILES | NPR1 antag | NIH3T3 tox | HEK293 tox | FLuc inh
O=C(Nc1ccc2ncnc(N3CCCC3)c2c1)c1ccc(F)c(F)c1 | -21% | 35µM* | ? | i
C[S+](=O)([O-])c1ccc(-c2cc(C(=O)N3CCN(c4ncccn4)CC3)nn3cccc23)cc1 | nt | -24% | 50µM* | nt
O=C(c1cccc(F)c1)N1CCC(Cc2nc(-c3cnccn3)no2)CC1 | -2% | -20% | -23% | i
COc1ccc(CNC(=O)c2c(C)noc2-c2cc(OC)cc(OC)c2)cc1 | -2% | -7% | ? | i
Cc1ccccc1-c1[nH]nc2ncc(-c3ccccc3O)nc12 | -15%[70.6 µM] | ? | 63µM* | i
CC1=C[C@@H](CNC(=O)CCC(=O)O)[C@H](C(C)C)C[C@H]1Cc1nc2c(C)cccc2[nH]1 | -2%[70.6 µM] | -2%[174 µM] | ? | i
COc1ccc(-c2cnc3n[nH]c(-c4ccc(F)cc4C)c3n2)cn1 | -3%[70.6 µM] | 50µM* | 50µM* | i
Cc1cccc(C(=O)N2CCC(Cc3nc(-c4cnccn4)no3)CC2)c1 | -9% | -40% | -16% | i
CC(C)CCNC(=O)c1c(-c2cccnc2)cc(=O)n2c1CCCC2 | nt | -28% | -18% | nt
CC(C)NC(=O)NC1CCCN(c2ccc3nnc(-c4ccccc4)n3n2)C1 (stereo not drawn) | nt | ? | -28% | nt
Cc1cc(C)c(CNC(=O)c2cc(-c3ccccc3)cc3c2OCCN3C(C)C)c(=O)[nH]1 | -9%[70.6 µM] | 22µM* | 32µM* | i
O=C(Cc1cccc(Cl)c1)NC1CCN(c2cc(-c3ccccc3)[nH]n2)CC1 | -30% | 32µM* | ? | i
O=C(CN1C(=O)C(c2ccccc2)=NC12CCCC2)NCc1ccc(F)cc1 | -23% | ? | 40µM* | i
O=C(NCc1ccccn1)C1CCN(C(=O)c2ncn3c2COC(c2ccc(F)cc2)C3)CC1 (stereo not drawn) | -4% | -3% | 4% | 35µM*
Fc1ccc(CNC2(Cc3cc(-c4ccccc4)on3)COC2)cc1 | ? | -14%[174 µM] | 89µM* | i
O=C(Cc1ccccc1)N1CCC2(CC1)CN(c1ccccc1)C2=O | nt | ? | 35µM* | nt
CN(Cc1ccc2nccnc2c1)C(=O)c1cc(COc2ccc(F)cc2F)on1 | -19% | ? | ? | ?
O=C(N[C@@H]1CCC[C@@H]1C(=O)N1CCCCCC1)c1ccncc1 | -8% | -9% | -24% | i
Oc1cccc(-c2cc(C3=CCOCC3)c3cncn3c2)c1 | -11%[70.6 µM] | 100µM* | ? | i
CCN1c2cc(C(=O)Nc3cccc(SC)c3)ccc2C(=O)N2CCCCCC21 (stereo not drawn) | ? | 22µM* | 22µM* | i
CCCC(O)CN1CCC(=O)N(Cc2ccccc2)Cc2ccccc21 (stereo not drawn) | nt | -11% | ? | nt
CCn1nc(C)c(-c2cc(C(=O)N3CCC(CCOc4ccccc4)C3)no2)c1C (stereo not drawn) | ? | ? | 25µM* | i
O=C(c1ccc(C(F)(F)F)cc1)N1CCC(c2n[nH]c(=O)n2Cc2ccc(F)cc2)CC1 | -2% | -41% | ? | i
O=C(NCc1cccc(Cl)c1)C1CCc2nnc(C3CC3)n21 (stereo not drawn) | nt | -19%[138 µM] | -21%[172 µM] | nt
CC(C)NC(=O)NCCNC(=O)c1ccc(-c2cccc(C(F)(F)F)c2)cc1 | nt | ? | -26% | nt
SMILES | NPR1 antag | NIH3T3 tox | HEK293 tox | FLuc inh
O=C(NCc1cccnc1)c1cn2cc(-c3ccc(C(F)(F)F)cc3)sc2n1 | nt | ? | 20µM* | nt
COc1ncc(-c2cnc3[nH]cc(CC(=O)N4CCOCC4)c3c2)cn1 | 4%[70.6 µM] | 79µM* | -18%[172 µM] | i
CC(=O)NC1CCCN(Cc2ccc(-c3cncnc3)cc2)C1 (stereo not drawn) | nt | -16%[138 µM] | -17%[172 µM] | nt
CC(C)CNC(=O)c1nc2cccnc2n(C2CC2)c1=O | nt | -11%[138 µM] | -2%[172 µM] | nt
NCCCCC(=O)N1CCOc2c(O)cc(-c3csc4ccccc34)cc2C1 | -29% | 40µM* | 32µM* | i
O=C(NCC(F)(F)F)c1nc2cccnc2n(Cc2ccccc2)c1=O | nt | -16% | 1% | nt
O=C(Nc1ccc2c(c1)OCCO2)N1CCCC(Cn2cnc3cccnc32)C1 (stereo not drawn) | 3% | -1% | 6% | 28µM*
CN(C)C(=O)c1ccc(-c2ncc3c(n2)OCCN(CC2CC2)C3=O)cc1 | -2%[70.6 µM] | ? | i | ?
